# Source: PubChem BioAssay (National Center for Advancing Translational Sciences (NCATS))
# CBFb-RUNX1 inh: blocks binding between human CBF-beta and RUNX1. Potency, µM (series often up to 59.8 µM), for inactives: at the highest dose activity, negative = inhibition, usual class: inhibitors. AlphaScreen CBFb-His/RUNX1-biotin binding, biochemical. AID 1477. 230,000 tested, under 10 active. Q01196+Q13951; active = well fitted curve in the direction sought with a large enough effect; inconclusive = small, poorly fitted or top-dose-only effect, or effect the other way, or another doubt; inactive = no such curve, though single readings can be large or run the other way; note: % of control where 0% means no effect
#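 Inhibition was taken as any reduction in AlphaScreen signal from the CBF-beta–RUNX1 pair (His and biotin tags, 30 nM each), measured after compound (15 min) and bead (90 min) incubations at room temperature.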
# Rango complex inh: prevents formation of the Rango-importin beta complex | Rango CFP/YFP FRET sensor + importin beta, 45 min | Q14974 | 340,000 compounds, 0.031% hits | Potency, µM (titrated, usually from 92.2 µM), without a hit: at the highest dose inhibition of complex formation;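 note: potency is the fitted concentration of half-maximal effect; 0% = DMSO wells and 100% = buffer wells lacking importin beta; nearly all actives have a fitted effect of over 15% in size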
#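 FRET biosensor (snurportin 1 IBB flanked by EYFP and cerulean), 50 nM, with compound 5 min, then 0.125 microM importin beta in PBS, 1 mM DTT, 0.02% Tween-20, 0.1% BSA. CFP/YFP ratio read after 45 min at room temperature; pre-read flags interference.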
# MBNL1 CUG block: inhibitors of human MBNL1 binding to CUG repeat RNA; TR-FRET MBNL1-His/biotin-(CUG)12 binding, 665/545 ratio; Potency, µM (titrated, usually from 57.5 µM), for inactives: at the highest dose activity change, negative = inhibition, most hits filed as inhibitors; 280,000 compounds, 0.036% hits; AID 2675; Q9NR56; active = well fitted inhibition curve with a large enough effect in the signal ratio, with a control signal flat, not every such curve was filed as active; inconclusive = small, poorly fitted or top-dose-only effect, or effect the other way, or a change in a side signal; inactive = no such curve, though single readings can be large or run the other way; the % refers to the signal ratio; note: potency is the fitted concentration of half-maximal effect; % is set by controls: 0 for no effect and ±100 for the full control effect
# Target sequence (Q9NR56 whole entry, looked up): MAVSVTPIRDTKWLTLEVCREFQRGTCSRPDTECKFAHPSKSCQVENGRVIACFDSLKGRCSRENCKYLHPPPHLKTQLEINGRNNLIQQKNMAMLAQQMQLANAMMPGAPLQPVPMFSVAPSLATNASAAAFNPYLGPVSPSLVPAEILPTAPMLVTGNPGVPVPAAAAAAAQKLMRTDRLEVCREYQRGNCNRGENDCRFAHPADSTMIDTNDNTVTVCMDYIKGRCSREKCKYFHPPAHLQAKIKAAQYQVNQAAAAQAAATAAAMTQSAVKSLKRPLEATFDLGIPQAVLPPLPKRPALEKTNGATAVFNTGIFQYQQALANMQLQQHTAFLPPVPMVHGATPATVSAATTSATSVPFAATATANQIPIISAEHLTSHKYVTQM
#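 His-tagged MBNL1 binding to biotinylated (CUG)12 RNA was measured by TR-FRET using terbium anti-His antibody (0.055 ng/ul final) and streptavidin-XL665 (5 nM final). Compounds were titrated 92 nM to 58 uM; 60 min at room temperature.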
# Rango dissoc inh: inhibition of RanGTP-driven Rango-importin beta dissociation. O95149+P62826. 340,000 compounds, 0.071% hits. Biochemical FRET Rango-importin beta, RanGTP-induced dissociation. Potency, µM (titrated, usually from 46.1 µM), for inactives: at the highest dose activity change, negative = inhibition; note: potency is the fitted concentration of half-maximal effect; % of control where 0% means no effect; nearly all actives have a fitted effect of over 45% in size
#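 Compounds sat 5 min at room temperature with 0.1 uM Rango biosensor plus 0.25 uM importin beta, then FRET pre-read. RanGTP-RCC1 (0.6 uM Ran, 2mM GTP, 0.2 uM RCC1) added for 45 min, and the CFP/YFP post-read measured blocked complex dissociation.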
# ClpP mod: qHTS Assay for Activators of ClpP. purified B. subtilis ClpP, FRET peptide cleavage, 20 min. Potency, µM (highest dose often 57.5 µM), for inactives: top-dose activity change, negative = active. 340,000 compounds, 1.9% hits. AID 651965, 2013; active = well fitted falling curve with a large enough effect; inconclusive = small, poorly fitted or top-dose-only effect; inactive = no such curve, though single readings can be large or run the other way; note: potency is the fitted concentration of half-maximal effect; the source files actives as falling curves though it sought activators and does not explain the sign; nearly all actives have a fitted effect of over 65% in size
#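 Buffer: 100 mM Tris/HCl pH8, 100 mM KCl, 0.05% low protease BSA, 2.5% glycerol, 0.01% Tween-20. ClpP 10 microg/mL final; 20 min RT; delta FRET normalized to ADEP and DMSO controls.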
# * = called active by the depositor; ? = inconclusive; . = no result shown; [ ] = dose if it differs, or a comment. This excerpt belongs to a sample that is enriched for hits. Unless noted, calls come from the whole dose curve.
SMILES,CBFb-RUNX1 inh,Rango complex inh,MBNL1 CUG block,Rango dissoc inh,ClpP mod
COc1cccc2c(=O)cc(C)n(CC(=O)Nc3ccccc3C)c12,3.3%,-1.1%,5.1%,-11.1%,12.6µM*
CSc1nc(C)cc(C)c1C#N,4.1%,0.4%,4.6%,-1.0%,-1.9%
CCn1cc(C2C(C(=O)Nc3cc(C)ccn3)=C(C)NC3=C2C(=O)CC(C)(C)C3)c(C)n1 (stereo unspecified),3.6%,?,-2.7%[11.5 µM],?,10µM*
C=C1/C(=C\C=C2/CCC[C@]3(C)C([C@H](C)CCCC(C)(C)O)CC[C@@H]23)C[C@@H](O)C[C@@H]1O (stereo partly specified),20.5%,.,.,.,.
COc1ccc(N2C(=O)c3ccccc3NC23CCCCC3)cc1,2.2%,-1.2%,0.3%,-0.4%,28.2µM*
COc1ccccc1C(=O)Nc1ccc2nc(N3CCC(C)CC3)cc(C)c2c1,.,.,.,.,-17.0%
COc1cc2nc(NCc3ccccc3)n3nc(-c4ccccc4)nc3c2cc1OC,.,.,.,.,-9.2%
COC(=O)c1ccc(C(=O)OC)c(NC(=O)c2c(-c3ccccc3)noc2C)c1,.,.,.,.,-2.2%
Cc1ccc(-n2c(O)c(C=Nc3cc(C)on3)c3ccccc3c2=O)c(C)c1,-17.7%,?,?,9.2µM*,-1.0%
CCOC(=O)c1ccc(NC(=O)CN2Cc3ccccc3C2=O)cc1,.,.,.,.,1.6%
Cc1ccccc1Cn1ccc(-c2ccc(Cl)cc2)c(C#N)c1=O,6.0%,0.0%,-1.2%,9.9%,?
CCOC(=O)C1CCN(C(=O)c2cc3cc4ccc(OC)cc4nc3o2)CC1,.,0.9%,?,16.8%,3.6%
CCOC(=O)c1c(C(F)(F)F)nc2ncccn12,1.4%,-0.3%,-13.3%,0.2%,25.1µM*
COc1cc(NC(=O)CSc2nc(=O)n(CCCN3CCOCC3)c3c2CCC3)cc(OC)c1,.,0.0%,.,-10.7%,25.1µM*
COc1cc(C2c3c(oc4ccccc4c3=O)C(=O)N2c2ccccn2)cc(OC)c1OC (stereo unspecified),.,.,.,.,-3.3%
Cc1cc(C)c(C#N)c(=N)o1,-5.5%,3.3%,-0.5%,-4.6%,2.82µM*
COc1ccc(OC)c(CNC(=O)C(C)n2c(C)c3cnn(-c4ccccc4)c(=O)c3c2C)c1 (stereo unspecified),.,.,.,.,-5.4%
COCCNC(=O)c1ccc2c(=O)n(CCOC)c(=O)[nH]c2c1,4.3%,-1.4%,-6.4%,-2.2%,25.1µM*
C=CCOc1c(CNc2ccc(C(=O)O)cc2)cccc1OC,4.2%,7.6%,-3.8%,4.5%,-10.5%
COc1ccccc1N1CCN(C(=O)c2cc3c(s2)-c2ccccc2OC3)CC1,.,1.6%,12.2%,0.9%,14.1µM*
O=C(Nc1ccc2oc(-c3cccnc3)nc2c1)c1ccccc1F,.,.,.,.,4.2%
COc1cc(CN(C(=O)c2ccccc2F)C2CCS(=O)(=O)C2)cc(OC)c1OC (stereo unspecified),.,.,.,.,-2.5%
CC1CCN(C(=O)CSc2nnc(-c3ccc(S(=O)(=O)N4CCOCC4)cc3)n2C)CC1,3.8%,-0.6%,-0.6%,?,-26.5%
O=C1CSC(c2cn(-c3ccccc3)nc2-c2cc3ccccc3oc2=O)N1Cc1ccco1 (stereo unspecified),-1.4%,-1.3%,2.9%,-1.5%,31.6µM*
COC(=O)c1[nH]c2ccc(C)cc2c1NC(=O)CN1CCN(Cc2ccccc2)CC1,-1.8%,0.3%,0.1%,12.4%,14.1µM*
CCC1CCCN1Cn1cnc2c([nH]c3ccccc32)c1=O (stereo unspecified),-1.1%,3.4%,-13.5%,2.3%,25.1µM*
CCC1CCCCN1C(=O)COc1ccc2c3c(c(=O)oc2c1)CCC3 (stereo unspecified),.,-3.0%,.,-0.6%,28.2µM*
CCOc1ccc2nc(NC(=O)CSc3nc(SC)ns3)sc2c1,-4.3%,?,8.9%,-11.9%,28.2µM*
